About 83,000 compounds went through this panel and 20% of them were active in at least one assay; those are over-represented in the sample as a whole.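 Percent growth is the endpoint: 0 to 100 indicates growth inhibition (40 means 60% inhibition), 0 means no net growth, and negative values indicate cell death.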 Activity calls are given as the source filed them. The calls were made as follows: active = growth percent below 10; inactive = the rest.
Experiments:
Assay in all cases: NCI-60 one-dose screen, 48 h (100 = growth as untreated, 0 = no growth, -100 = all killed)
SR leukemia = conditions: 10 µM unless noted
RPMI-8226 leukemia = conditions: 10 µM unless noted
OVCAR-8 ovarian = conditions: 10 µM unless noted
OVCAR-5 ovarian = conditions: 10 µM unless noted
OVCAR-4 ovarian = conditions: 10 µM unless noted
SK-OV-3 ovarian = conditions: 10 µM unless noted
IGROV1 ovarian = conditions: 10 µM unless noted
HS 578T breast = conditions: 10 µM
T-47D breast = conditions: 10 µM unless noted
BT-549 breast = conditions: 10 µM unless noted
MDA-MB-435 melanoma = conditions: 10 µM unless noted
SW-620 colon = conditions: 10 µM unless noted
MCF7 breast = conditions: 10 µM unless noted
HCT-116 colon = conditions: 10 µM unless noted
HCC-2998 colon = conditions: 10 µM unless noted
KM12 colon = conditions: 10 µM unless noted
OVCAR-3 ovarian = conditions: 10 µM unless noted
NCI/ADR-RES ovarian = conditions: 10 µM unless noted

Measured: growth

CCC1CCc2nc3sc(C(=O)Nc4cccc(F)c4)c(N)c3cc2C1 (stereo not given)
inactive: SR leukemia 12.5% | RPMI-8226 leukemia 44.9% | OVCAR-8 ovarian 86.6% | OVCAR-5 ovarian 90.5% | OVCAR-4 ovarian 99.2% | SK-OV-3 ovarian 83.1% | IGROV1 ovarian 89.2% | HS 578T breast 79.5% | T-47D breast 89.9% | BT-549 breast 88.1% | SW-620 colon 40.6% | MCF7 breast 12.6% | HCT-116 colon 60% | HCC-2998 colon 91.6% | KM12 colon 41.3%
active: MDA-MB-435 melanoma -12.6%

Nc1c(C(=O)Nc2cccc(Cl)c2)sc2ncc(Br)cc12
inactive: SR leukemia 71.7% | RPMI-8226 leukemia 71.3% | OVCAR-8 ovarian 87.1% | OVCAR-5 ovarian 84.1% | SK-OV-3 ovarian 61% | IGROV1 ovarian 70% | OVCAR-3 ovarian 54.5% | T-47D breast 62.6% | BT-549 breast 68.2% | MDA-MB-435 melanoma 71.9% | SW-620 colon 61.3% | MCF7 breast 84.2% | HCT-116 colon 23% | HCC-2998 colon 99.7% | KM12 colon 63.8%
active: OVCAR-4 ovarian 9.2%

O=C(O)c1cn(-c2ccccc2)nc1-c1ccc(O)cc1
inactive: SR leukemia 93.3% | RPMI-8226 leukemia 96.7% | OVCAR-8 ovarian 90.8% | OVCAR-5 ovarian 101% | OVCAR-4 ovarian 92.2% | SK-OV-3 ovarian 92.4% | IGROV1 ovarian 111% | HS 578T breast 94.2% | NCI/ADR-RES ovarian 101% | T-47D breast 101% | BT-549 breast 99.3% | MDA-MB-435 melanoma 103% | SW-620 colon 98.5% | MCF7 breast 88.7% | HCT-116 colon 96.4% | HCC-2998 colon 95.5%

CCC(=O)NC(O)C(Cl)(Cl)C(C)Cl (stereo not given)
inactive: SR leukemia 105% | RPMI-8226 leukemia 105% | OVCAR-8 ovarian 98.1% | OVCAR-5 ovarian 105% | OVCAR-4 ovarian 109% | SK-OV-3 ovarian 107% | IGROV1 ovarian 99.6% | NCI/ADR-RES ovarian 96.3% | T-47D breast 85.4% | MDA-MB-435 melanoma 96.8% | SW-620 colon 105% | MCF7 breast 90.3% | HCT-116 colon 103% | HCC-2998 colon 101% | KM12 colon 103%

COc1ccc(/C(=C\c2cc(OC)c(OC)c(OC)c2)C(=O)Nc2nc3ccc(Cl)cc3s2)cc1
inactive: SR leukemia 76.4% | RPMI-8226 leukemia 80.8% | OVCAR-8 ovarian 94.1% | OVCAR-5 ovarian 97.2% | OVCAR-4 ovarian 104% | SK-OV-3 ovarian 98.4% | IGROV1 ovarian 106% | HS 578T breast 100% | NCI/ADR-RES ovarian 92% | T-47D breast 86.7% | BT-549 breast 98.3% | MDA-MB-435 melanoma 100% | SW-620 colon 105% | MCF7 breast 98.9% | HCT-116 colon 86.8% | HCC-2998 colon 104% | KM12 colon 94.2%

Nc1nc2ccc([C@@H]3Nc4ccc5[nH]ncc5c4[C@H]4[C@H]5CCC(C5)[C@H]43)cc2s1
active: SK-OV-3 ovarian -17.5% | HS 578T breast 8.66% | MDA-MB-435 melanoma -62.4% | SW-620 colon -3.94% | MCF7 breast -0.0226% | KM12 colon 3.63%
inactive: SR leukemia 51.1% | RPMI-8226 leukemia 19.5% | OVCAR-8 ovarian 37.5% | OVCAR-5 ovarian 21.3% | OVCAR-4 ovarian 14.4% | IGROV1 ovarian 33.3% | NCI/ADR-RES ovarian 17.4% | BT-549 breast 36.7% | HCT-116 colon 12.1% | HCC-2998 colon 49.3%

Cc1cc(C)c2c(n1)sc1c(Nc3ccc(OCc4ccccc4)cc3)ncnc12
inactive: SR leukemia 95.5% | RPMI-8226 leukemia 95.1% | OVCAR-8 ovarian 104% | OVCAR-5 ovarian 109% | OVCAR-4 ovarian 107% | SK-OV-3 ovarian 106% | IGROV1 ovarian 97.5% | HS 578T breast 108% | NCI/ADR-RES ovarian 100% | T-47D breast 95.7% | BT-549 breast 102% | MDA-MB-435 melanoma 107% | SW-620 colon 101% | MCF7 breast 93.2% | HCT-116 colon 103% | HCC-2998 colon 96.1% | KM12 colon 94.2%

COc1ccc(Br)c2ccccc12
inactive: SR leukemia 96% | RPMI-8226 leukemia 105% | OVCAR-8 ovarian 99.7% | OVCAR-5 ovarian 110% | OVCAR-4 ovarian 117% | SK-OV-3 ovarian 115% | OVCAR-3 ovarian 112% | HS 578T breast 112% | NCI/ADR-RES ovarian 118% | T-47D breast 97.9% | BT-549 breast 123% | MDA-MB-435 melanoma 105% | SW-620 colon 106% | MCF7 breast 100% | HCC-2998 colon 104% | KM12 colon 109%

CCCc1n(Cc2ccc3ccccc3c2)c2ccccc2[n+]1Cc1ccc2ccccc2c1
active: SR leukemia -46.7% | RPMI-8226 leukemia -60.9% | OVCAR-8 ovarian -71.3% | OVCAR-5 ovarian -27.1% | OVCAR-4 ovarian -16% | SK-OV-3 ovarian -21.5% | OVCAR-3 ovarian -76.8% | HS 578T breast -8.47% | T-47D breast -9.39% | BT-549 breast -76.6% | MDA-MB-435 melanoma -82.8% | SW-620 colon -74.2% | MCF7 breast -64.4% | HCT-116 colon -91.2% | HCC-2998 colon -57.2% | KM12 colon -75%
inactive: NCI/ADR-RES ovarian 79.4%

COc1ccc([C@@H]2[C@@H](Oc3ccccc3)C(=O)N2c2cc(OC)c(OC)c(OC)c2)cc1F
inactive: OVCAR-5 ovarian 19.8% | OVCAR-4 ovarian 39% | SK-OV-3 ovarian 16.6% | HS 578T breast 26% | NCI/ADR-RES ovarian 12.2% | T-47D breast 87.4% | SW-620 colon 26.2% | MCF7 breast 14.1% | HCC-2998 colon 12.9% | KM12 colon 11.7%
active: SR leukemia 5.09% | RPMI-8226 leukemia 3.15% | OVCAR-8 ovarian 6.55% | BT-549 breast 1.45% | MDA-MB-435 melanoma -27.5% | HCT-116 colon 2.37%

COc1ccc(C2=Nn3c(nnc3-c3ccc(Cl)cc3N)SC2)cc1
inactive: SR leukemia 102% | RPMI-8226 leukemia 103% | OVCAR-8 ovarian 98.1% | OVCAR-5 ovarian 99.5% | OVCAR-4 ovarian 103% | IGROV1 ovarian 114% | OVCAR-3 ovarian 114% | HS 578T breast 113% | NCI/ADR-RES ovarian 115% | T-47D breast 88.1% | MDA-MB-435 melanoma 91.4% | SW-620 colon 108% | MCF7 breast 89.8% | HCT-116 colon 105% | HCC-2998 colon 120% | KM12 colon 110%

COc1cc(C2CC(c3ccc(Nc4ccnc5cc(Cl)ccc45)cc3)=NN2c2ccccc2)cc(OC)c1OC (stereo not given)
inactive: SR leukemia 24.8% | RPMI-8226 leukemia 49.7% | OVCAR-8 ovarian 81.2% | OVCAR-5 ovarian 86.4% | OVCAR-4 ovarian 123% | SK-OV-3 ovarian 90.3% | OVCAR-3 ovarian 86.7% | HS 578T breast 72.4% | T-47D breast 67.7% | BT-549 breast 82.3% | SW-620 colon 50.2% | MCF7 breast 48% | HCT-116 colon 54.9% | HCC-2998 colon 67.7% | KM12 colon 47.9%
active: MDA-MB-435 melanoma 6.36%

COC(=O)c1cc(Cl)cc([N+](=O)[O-])c1O
inactive: SR leukemia 63.5% | RPMI-8226 leukemia 93.3% | OVCAR-8 ovarian 105% | OVCAR-5 ovarian 93.7% | OVCAR-4 ovarian 122% | SK-OV-3 ovarian 116% | HS 578T breast 107% | NCI/ADR-RES ovarian 114% | T-47D breast 101% | BT-549 breast 108% | MDA-MB-435 melanoma 99.3% | SW-620 colon 102% | MCF7 breast 113% | HCT-116 colon 101% | HCC-2998 colon 104% | KM12 colon 109%

CC(=O)Nc1ccc(Cl)cc1Cl
inactive: SR leukemia 44.3% | RPMI-8226 leukemia 121% | OVCAR-8 ovarian 97.6% | OVCAR-5 ovarian 102% | OVCAR-4 ovarian 105% | SK-OV-3 ovarian 108% | HS 578T breast 178% | NCI/ADR-RES ovarian 115% | T-47D breast 103% | BT-549 breast 120% | MDA-MB-435 melanoma 96% | SW-620 colon 116% | MCF7 breast 100% | HCT-116 colon 105% | HCC-2998 colon 106% | KM12 colon 112%

O=NN(CC(=O)NNc1ccccc1)CC(=O)NNc1ccccc1
inactive: SR leukemia 74.3% | RPMI-8226 leukemia 55.4% | OVCAR-8 ovarian 67.7% | OVCAR-5 ovarian 74.5% | OVCAR-4 ovarian 70.8% | SK-OV-3 ovarian 101% | OVCAR-3 ovarian 86.9% | HS 578T breast 94.2% | NCI/ADR-RES ovarian 40.7% | T-47D breast 46.6% | BT-549 breast 103% | MDA-MB-435 melanoma 30.5% | SW-620 colon 31.1% | MCF7 breast 69.5% | HCT-116 colon 57% | HCC-2998 colon 68.9% | KM12 colon 37.9%

CC(C)(C)NC(=O)C(OC(=O)C1CCc2cc(F)ccc2O1)c1ccccc1Cl (stereo not given)
inactive: SR leukemia 98.4% | RPMI-8226 leukemia 99% | OVCAR-8 ovarian 98.3% | OVCAR-5 ovarian 96.6% | OVCAR-4 ovarian 94.9% | SK-OV-3 ovarian 102% | HS 578T breast 99.7% | NCI/ADR-RES ovarian 95.5% | T-47D breast 86.8% | BT-549 breast 107% | MDA-MB-435 melanoma 106% | SW-620 colon 99.7% | MCF7 breast 97.8% | HCT-116 colon 93.9% | HCC-2998 colon 102%

c1ccc2c(Cc3csc4ccccc34)csc2c1
inactive: SR leukemia 50% | RPMI-8226 leukemia 94.8% | OVCAR-8 ovarian 101% | OVCAR-5 ovarian 101% | OVCAR-4 ovarian 88.3% | SK-OV-3 ovarian 77.7% | OVCAR-3 ovarian 92.5% | HS 578T breast 104% | NCI/ADR-RES ovarian 81.9% | T-47D breast 78.9% | BT-549 breast 92.2% | SW-620 colon 62.6% | MCF7 breast 68.4% | HCT-116 colon 78% | HCC-2998 colon 85.3% | KM12 colon 75.8%
active: MDA-MB-435 melanoma -9.16%
